hNpr1 antagonist: Natriuretic polypeptide receptor (hNpr1) antagonism - Primary qHTS | Atrial natriuretic peptide receptor 1 (Homo sapiens), P16066 | HEK293 hNpr1 GloSensor cGMP, ANP-stimulated luminescence | Potency, µM (top dose mostly 46.3 µM), without a hit: at the highest dose activity change, negative = inhibition, usual class: inhibitors | actives 1.6% (n = 76,000) | AID 1347048, 2019; calls by dose curve; also: % is scaled to controls: 0 for no effect and ±100 for the full control effect; nearly all actives have a fitted effect of over 60% in size
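Compound pre-incubated 30 min at room temperature on GloSensor-loaded HEK293 cells stably carrying hNpr1 and the pGS-40F cGMP biosensor. Stimulation uses hNppA at 0.1 nM final; luminescence is taken at baseline and 20 min post-agonist.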
Luciferase inh: Firefly luciferase inhibition profiling of diverse chemical library using quantitative high-throughput screening; Luciferin 4-monooxygenase (Photinus pyralis), P08659; purified P. pyralis luciferase, luminescence, biochemical; Potency, µM (titrated, usually from 115 µM), usual class: inhibitors; actives 2.5% (n = 76,000); also: % is scaled to controls: 0 for no effect and ±100 for the full control effect; nearly all actives have a fitted effect of over 65% in size
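Inhibitors were tested against purified firefly luciferase in a biochemical, low-substrate format (both substrates at 10uM) and luminescence measured with a CCD imager.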
NIH3T3 tox: Cytotoxic Profiling in NIH 3T3 Cell Line of Diverse Libraries Using Quantitative High-Throughput Screening. NIH 3T3 viability, CellTiter-Glo ATP luminescence, 48-72 h. Potency, µM (highest dose often 96.7 µM), inactives show top-dose activity change, negative = cytotoxicity, hits mostly inhibitors. actives 4.3% (n = 94,000). AID 1345082, 2018; also: % is scaled to controls: 0 for no effect and ±100 for the full control effect; nearly all actives have a fitted effect of over 55% in size
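ATP-dependent luminescence (CellTiter-Glo) served as the viability signal for NIH 3T3 cells treated with compound for 48 or 72 hr at 37 °C.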
HEK293 tox: Cytotoxic Profiling in HEK 293 Cell Line of Diverse Libraries Using Quantitative High-Throughput Screening; actives 6.6% (n = 94,000); Potency, µM (top dose mostly 115 µM), inactives show at the top dose activity change, negative = cytotoxicity, actives largely listed as inhibitors; HEK 293 viability, ATP luminescence (CellTiter-Glo), 48-72 h; AID 1345083, 2018; also: % is scaled to controls: 0 for no effect and ±100 for the full control effect; nearly all actives have a fitted effect of over 60% in size
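Read-out: CellTiter-Glo ATP luminescence. Cells: HEK 293, 250 cells/well. Exposure: 48 or 72 hr, 37 degree Celsius.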
GPT2 inhibitor: Primary qHTS assay for inhibitors of Glutamate pyruvate transaminase 2 (GPT2); Recombinant GPT2, coupled pyruvate oxidase/HRP Amplex Red fluorescence; AID 1671188, 2021; Alanine aminotransferase 2 (Homo sapiens), Q8TD30; Potency, µM (titrated, usually from 57.7 µM), without a hit: at the top dose activity change, negative = inhibition, actives largely listed as inhibitors; actives 0.25% (n = 100,000); also: % is scaled to controls: 0 for no effect and ±100 for the full control effect; nearly all actives have a fitted effect of over 60% in size
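Fluorescence of coupled pyruvate oxidase/HRP/Amplex Red system (50uM Amplex, 30 min, dark) reports pyruvate formed by GPT2. Enzyme reaction: 10ng/uL GPT2, 2mM L-alanine, 250uM a-KG, 30 min room temperature, pH 7.5; 50uM AOA control.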
NPR1 antag cnf: Natriuretic polypeptide receptor (hNpr1) antagonism - Confirmation. shares compounds with hNpr1 antagonist. HEK293 hNpr1 cGMP GloSensor luminescence, ANP-stimulated. Potency, µM (highest dose often 57.6 µM), without a hit: at the top dose activity change, negative = inhibition, most hits filed as inhibitors. actives 76% (n = 1,400). AID 1347044, 2019; calls by dose curve; also: nearly all actives have a fitted effect of over 70% in size
Npr2 selectivity: Natriuretic polypeptide receptor (hNpr2) antagonism - Subtype selectivity assay; shares compounds with hNpr1 antagonist; AID 1347046, 2019; Potency, µM (titrated, usually from 57.6 µM), without a hit: at the top dose activity change, negative = inhibition, most hits filed as inhibitors; HEK293 hNpr2 GloSensor cGMP luminescence, CNP-stimulated; actives 67% (n = 1,400); calls by dose curve; also: nearly all actives have a fitted effect of over 70% in size
Target sequence (P20594 whole entry, looked up): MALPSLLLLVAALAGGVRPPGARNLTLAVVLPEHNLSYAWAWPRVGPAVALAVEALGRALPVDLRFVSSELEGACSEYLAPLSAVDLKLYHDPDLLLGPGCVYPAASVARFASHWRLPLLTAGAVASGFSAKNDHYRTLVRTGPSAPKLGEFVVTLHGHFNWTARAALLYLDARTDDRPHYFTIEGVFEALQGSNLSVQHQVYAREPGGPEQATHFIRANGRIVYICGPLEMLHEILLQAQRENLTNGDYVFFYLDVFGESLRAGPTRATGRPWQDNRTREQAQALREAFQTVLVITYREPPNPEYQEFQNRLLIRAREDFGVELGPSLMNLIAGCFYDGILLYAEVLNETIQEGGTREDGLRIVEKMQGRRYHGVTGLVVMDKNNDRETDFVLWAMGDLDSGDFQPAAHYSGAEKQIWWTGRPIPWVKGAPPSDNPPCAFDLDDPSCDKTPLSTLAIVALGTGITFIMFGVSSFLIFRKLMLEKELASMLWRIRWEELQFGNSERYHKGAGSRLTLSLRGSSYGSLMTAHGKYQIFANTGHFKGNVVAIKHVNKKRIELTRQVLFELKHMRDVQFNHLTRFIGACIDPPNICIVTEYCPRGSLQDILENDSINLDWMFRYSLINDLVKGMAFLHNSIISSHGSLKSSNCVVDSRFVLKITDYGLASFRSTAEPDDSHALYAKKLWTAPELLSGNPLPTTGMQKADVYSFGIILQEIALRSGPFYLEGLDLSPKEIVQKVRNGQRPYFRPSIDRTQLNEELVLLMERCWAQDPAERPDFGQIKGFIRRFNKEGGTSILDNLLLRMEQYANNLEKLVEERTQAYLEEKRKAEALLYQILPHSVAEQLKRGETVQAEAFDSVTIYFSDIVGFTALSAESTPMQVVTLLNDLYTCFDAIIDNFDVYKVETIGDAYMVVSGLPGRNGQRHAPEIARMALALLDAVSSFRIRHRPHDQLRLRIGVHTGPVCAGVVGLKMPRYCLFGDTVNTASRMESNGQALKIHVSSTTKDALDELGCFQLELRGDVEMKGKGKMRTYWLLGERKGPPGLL
FLuc counter: Natriuretic polypeptide receptor (hNpr1) antagonism - Confirmation firefly luciferase (FLuc) inhibition counterscreen; AID 1347047, 2019; Potency, µM (doses to about 57.6 µM), for inactives: at the highest dose activity change, negative = inhibition, actives largely listed as inhibitors; purified FLuc enzyme, luminescence, Km substrate; shares compounds with hNpr1 antagonist; actives 0.7% (n = 1,400); also: 0% is about no effect
GloSensor ctrl: Natriuretic polypeptide receptor (hNpr1) antagonism - Counterscreen GloSensor control cell line. shares compounds with hNpr1 antagonist. HEK293 GloSensor cGMP, SNP-stimulated, luminescence. actives 69% (n = 1,400). AID 1347051, 2019. Potency, µM (doses to about 57.6 µM), for the others: at the top dose activity change, negative = inhibition, actives largely listed as inhibitors; calls by dose curve; also: % is scaled to controls: 0 for no effect and ±100 for the full control effect; nearly all actives have a fitted effect of over 70% in size
Starred values were filed as active, the others as inactive; i = inactive; ? = inconclusive; / = not tested or not shown; [ ] = dose if it differs, or a comment. In the library only some 10% were active in any assay of this set; here they are far more common. Unless noted, calls follow the shape of the dose curve; as a rule, active = well fitted curve in the direction sought with a large enough effect; inconclusive = small, poorly fitted or top-dose-only effect, or another doubt; inactive = no such curve, though single readings can be large; an effect the other way counts as inactive or inconclusive. Potency is read from the fitted curve at half-maximal effect.

SMILES	hNpr1 antagonist	Luciferase inh	NIH3T3 tox	HEK293 tox	GPT2 inhibitor	NPR1 antag cnf	Npr2 selectivity	FLuc counter	GloSensor ctrl
CN(Cc1cnccn1)c1ccc(-c2nc(CCCc3ccccc3)no2)cn1	-20%	?	-29%	-22%	-7%	/	/	/	/
O=C(Nc1ccc(Cl)cc1)NC1CCN(CCn2nc3n(c2=O)CCCC3)C1 (stereo not given)	/	/	?	-17%	/	/	/	/	/
COc1cccc(CNC(=O)C2CCN(c3nccc(Nc4ccccc4F)n3)CC2)c1	/	/	?	?	i	/	/	/	/
COCC(=O)N1CC[C@H](c2nc3ccc(C(F)(F)F)cc3[nH]2)C1	-2%[70.6 µM]	i	-13%[138 µM]	0%[172 µM]	i	/	/	/	/
O=C(c1cc(F)ccc1Cl)N1CCC(Cc2nc(-c3ccccc3)no2)CC1	11µM*	i	?	50µM*	i	14µM*	15µM*	-12%	12µM*
CC(C)N1C[C@H](O)C[C@H]1c1nnc2n1CCN(C(=O)c1ccco1)CC2	11%	i	-2%	4%	i	/	/	/	/
O=C1COc2ccc(OCc3cncs3)nc2CN1CCOc1ccccc1	32µM*	i	?	?	-1%[88.5 µM]	40µM*	31µM*	-2%[86.2 µM]	?
O=C(Cc1c[nH]c2ncc(-c3ccccc3C(F)(F)F)cc12)NCc1cccnc1	7.9µM*	i	?	?	-1%[88.5 µM]	16µM*	20µM*	-2%[86.2 µM]	16µM*
COc1ccc(N2CCN(c3nc(C(=O)NCC4CCCCC4)cs3)CC2)cc1	-15%	i	-10%	-26%	i	/	/	/	/
O=C(NCc1ccc(F)c(F)c1)c1cn2cc(-c3ccccc3)sc2n1	/	/	?	?	-2%	/	/	/	/
CC(C)c1noc(-c2cn(C3CCN(C(=O)c4cccc(N(C)C)c4)CC3)nn2)n1	-3%	i	-18%	?	i	/	/	/	/
COCCc1nncn1C1CCN(S(=O)(=O)c2ccc(C(F)(F)F)cc2)CC1	-9%	i	-14%	-11%	0%	/	/	/	/
COCCn1cc2c3c(cccc31)CN(C(=O)CCCc1ccccc1)CC2	-29%	i	?	?	i	/	/	/	/
COc1cc(Cl)ccc1C(=O)N1CCC2(CC1)NC(=O)N(c1ccccc1)N2	-6%	i	?	-46%	?	/	/	/	/
Cn1nccc1-c1ncc2c(n1)OCCN(Cc1ccc(F)cc1F)C2=O	35µM*	i	?	?	4%[88.5 µM]	35µM*	35µM*	5%[86.2 µM]	40µM*
COCC(=O)N1CC(N2C(=O)c3c(c(C)nn3-c3ccccc3)C2C)C1 (stereo not given)	/	/	-18%	3%	/	/	/	/	/
CC(C)c1ccc(C(=O)N2CCC(Oc3ccc(C(=O)N(C)C)cn3)CC2)cc1	-13%	i	-21%	?	i	/	/	/	/
CCCN(Cc1ccc(S(=O)(=O)NC)cc1)Cc1ccccc1OC	4%	i	-24%	-1%	i	/	/	/	/
c1ccc(CNC[C@H]2COCc3nc4ccccc4n32)cc1	22µM*	i	?	?	i	35µM*	31µM*	-1%[86.2 µM]	28µM*
COc1cc(CN2CCC(C)(NC(C)=O)CC2)cc(-c2ccc3[nH]ncc3c2)c1	-27%[70.6 µM]	i	?	?	3%[88.5 µM]	/	/	/	/
Cc1cc(C(=O)Nc2ccc([C@H]3OCC(=O)N(Cc4cccnc4)[C@@H]3CO)cc2)c(C)o1	2%	i	-15%	-1%	-42%	/	/	/	/
COc1cccc(CN2CCN(c3nc4c(s3)c(C)nn4C)CC2=O)c1	?	i	?	?	1%	?	?	1%	?
COc1ccc(-c2nc(CN3CC[C@H]4CC[C@@H](C3)N4)c(C)o2)c(OC)c1C	-1%	i	?	?	i[11.5 µM]	/	/	/	/
Cc1nn2c(c1-c1ccccc1Oc1ccccc1)N(Cc1ccc(C(=O)O)cc1)CCC2	2.8µM*	i	25µM*	45µM*	4%[88.5 µM]	?	?	1%[86.2 µM]	?
NS(=O)(=O)c1ccc(CCNC(=O)c2cc3n(n2)CC(c2ccc(Cl)cc2)OC3)cc1 (stereo not given)	14µM*	i	?	45µM*	5%	24µM*	?	1%	24µM*
SMILES	hNpr1 antagonist	Luciferase inh	NIH3T3 tox	HEK293 tox	GPT2 inhibitor	NPR1 antag cnf	Npr2 selectivity	FLuc counter	GloSensor ctrl
Cn1nc(C2CCN(S(=O)(=O)c3ccc4c(c3)CCCC4)CC2)n(C2CCCC2)c1=O	11µM*	i	?	?	i	19µM*	19µM*	1%	14µM*
CC1Oc2ccc(NC(=O)c3ccc(F)cc3)cc2CN(Cc2ccc3c(c2)OCO3)C1=O (stereo not given)	?	i	?	?	-7%	24µM*	?	1%	31µM*
COCCNC(=O)c1ccc2nc(-c3cccnc3Cl)oc2c1	/	/	-14%[138 µM]	i	-2%[88.5 µM]	/	/	/	/
CC(C)c1ccc(NC(=O)N[C@H]2CO[C@H]3[C@@H]2OC[C@H]3OC(=O)Nc2ccc(Oc3ccccc3)cc2)cc1	?	i	?	?	-7%	19µM*	19µM*	0%	19µM*
COc1cc(OC)cc(C(=O)N2CCCN(c3cc(-c4ccc(C)c(C)c4)[nH]n3)CC2)c1	-15%	i	?	?	?	/	/	/	/
COc1ccc(CN2CCOc3nc(-c4cccc(C(F)(F)F)c4)ncc3C2=O)cc1	32µM*	i	?	?	-5%[88.5 µM]	35µM*	35µM*	-6%[86.2 µM]	40µM*

Screening data deposited in PubChem by National Center for Advancing Translational Sciences (NCATS).
